For some assays here: Results with a measured potency or affinity are listed apart.
What was measured:
Set-up in all cases: scale not given: direction of the effect not stated beside the values
[1] = target: Protein translocase subunit SecA (Escherichia coli (strain K12)) (UniProt P10408); assay: Assay to Identify E. coli SecA ATPase Inhibitors; assay type: functional; details: 30 µM
[2] = target: T1, Ubiquitin-activating enzyme e1, putative (Leishmania donovani (strain BPK282A1)) (UniProt E9BSI1); assay: Leishmania donovani Ubiquitin Activating Enzyme (LdE1); assay type: functional; details: 30 µM
T1 sequence (whole entry): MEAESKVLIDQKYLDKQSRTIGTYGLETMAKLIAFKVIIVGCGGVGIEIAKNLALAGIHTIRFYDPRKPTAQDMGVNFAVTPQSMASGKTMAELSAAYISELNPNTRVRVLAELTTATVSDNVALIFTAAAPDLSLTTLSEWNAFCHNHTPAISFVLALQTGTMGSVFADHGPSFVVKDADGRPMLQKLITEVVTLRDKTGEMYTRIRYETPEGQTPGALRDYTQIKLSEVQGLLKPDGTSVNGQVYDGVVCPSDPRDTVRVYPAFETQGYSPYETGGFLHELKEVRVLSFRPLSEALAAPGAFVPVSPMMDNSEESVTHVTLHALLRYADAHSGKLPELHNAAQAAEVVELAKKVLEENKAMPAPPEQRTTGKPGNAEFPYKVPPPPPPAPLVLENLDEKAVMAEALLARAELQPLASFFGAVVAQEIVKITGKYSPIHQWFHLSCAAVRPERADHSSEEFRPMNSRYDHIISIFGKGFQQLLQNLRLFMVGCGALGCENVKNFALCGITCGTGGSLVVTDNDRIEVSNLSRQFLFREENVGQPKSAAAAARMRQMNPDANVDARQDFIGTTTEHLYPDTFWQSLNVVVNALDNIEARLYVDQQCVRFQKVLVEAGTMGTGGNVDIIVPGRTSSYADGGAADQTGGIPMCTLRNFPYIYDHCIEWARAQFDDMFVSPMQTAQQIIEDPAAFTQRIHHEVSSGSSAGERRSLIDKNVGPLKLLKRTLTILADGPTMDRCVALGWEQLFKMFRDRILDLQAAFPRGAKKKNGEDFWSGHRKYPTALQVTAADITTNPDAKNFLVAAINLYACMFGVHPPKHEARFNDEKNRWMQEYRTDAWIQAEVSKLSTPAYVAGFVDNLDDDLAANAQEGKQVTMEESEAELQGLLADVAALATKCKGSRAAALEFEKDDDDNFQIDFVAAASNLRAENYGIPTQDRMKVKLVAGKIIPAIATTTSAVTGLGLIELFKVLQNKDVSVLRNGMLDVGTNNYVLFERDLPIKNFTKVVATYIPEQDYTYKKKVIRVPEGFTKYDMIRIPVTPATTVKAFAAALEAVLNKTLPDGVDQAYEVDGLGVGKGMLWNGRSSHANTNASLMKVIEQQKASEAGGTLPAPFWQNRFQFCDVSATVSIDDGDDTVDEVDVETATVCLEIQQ

[3] = target: AMP-activated protein kinase, AMPK (Homo sapiens) (UniProt P54646+O43741+P54619+Q9UGJ0+Q9Y478+Q13131+Q9UGI9); assay: AMP-dependent Kinase enzyme assay. An in vitro enzyme assay that detects ADP turnover that is directly proportional to AMPK activity. This uses naive AMPK that is activated during the assay with MK-8722; assay type: functional; details: 30 µM
[4] = target: Sialic acid-binding Ig-like lectin 9 (Homo sapiens) (UniProt Q9Y336); assay: Hs-Siglec9 ALPHAscreen SOP 20170721; details: 10 µM
Sequence of Sialic acid-binding Ig-like lectin 9 (Homo sapiens) (Q9Y336 whole entry): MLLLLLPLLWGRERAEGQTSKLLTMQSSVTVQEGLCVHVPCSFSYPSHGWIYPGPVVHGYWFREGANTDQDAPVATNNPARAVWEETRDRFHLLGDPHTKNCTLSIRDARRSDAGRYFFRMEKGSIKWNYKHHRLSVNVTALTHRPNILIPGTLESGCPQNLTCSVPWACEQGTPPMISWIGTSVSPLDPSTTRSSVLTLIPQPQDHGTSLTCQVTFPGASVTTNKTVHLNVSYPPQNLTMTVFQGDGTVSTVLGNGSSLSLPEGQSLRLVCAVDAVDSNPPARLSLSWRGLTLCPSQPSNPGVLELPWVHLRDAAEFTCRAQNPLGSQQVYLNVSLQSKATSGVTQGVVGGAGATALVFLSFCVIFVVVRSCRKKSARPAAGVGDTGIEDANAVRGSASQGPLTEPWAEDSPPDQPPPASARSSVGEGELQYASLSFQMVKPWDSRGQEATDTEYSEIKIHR

Trypanosoma cruzi = assay: Trypanosoma cruzi phosphomannomutase and mannose-1-phosphate guanylyltransferase assay; assay type: functional; details: 10 µM
[5] = target: T2, Arginase-2, mitochondrial (Homo sapiens) (UniProt P78540); assay: in vitro enzyme assay to detect the production of urea directly proportional to the activity of Arginase II; assay type: functional; details: 33.3 µM; also: in the data most compounds retested in dose-response had high values
T2 sequence (whole entry): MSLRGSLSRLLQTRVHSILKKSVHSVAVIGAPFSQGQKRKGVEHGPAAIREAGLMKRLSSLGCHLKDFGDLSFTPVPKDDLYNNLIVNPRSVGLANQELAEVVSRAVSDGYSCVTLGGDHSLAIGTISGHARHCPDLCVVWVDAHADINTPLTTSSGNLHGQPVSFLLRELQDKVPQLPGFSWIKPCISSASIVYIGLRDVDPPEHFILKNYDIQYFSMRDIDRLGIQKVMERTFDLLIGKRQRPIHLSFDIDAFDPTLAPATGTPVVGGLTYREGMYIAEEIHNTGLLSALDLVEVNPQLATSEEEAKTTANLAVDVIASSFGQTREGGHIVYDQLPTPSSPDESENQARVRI

[6] = target: T3, Proteasome subunit beta (Trypanosoma cruzi) (UniProt O96673); assay: Trypanosoma cruzi proteasome chymotrypsin-like activity (TcProtChymo) assay.; also: in the data most compounds retested in dose-response had high values; assay type: functional; details: 9.37 µM
T3 sequence (whole entry): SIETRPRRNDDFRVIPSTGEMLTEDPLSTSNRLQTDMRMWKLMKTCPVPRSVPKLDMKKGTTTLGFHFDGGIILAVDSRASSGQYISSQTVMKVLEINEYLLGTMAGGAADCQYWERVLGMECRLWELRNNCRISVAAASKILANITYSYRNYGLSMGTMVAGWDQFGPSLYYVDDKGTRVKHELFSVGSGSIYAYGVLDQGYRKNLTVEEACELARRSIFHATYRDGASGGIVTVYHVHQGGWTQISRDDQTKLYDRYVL

Homo sapiens = organism: Homo sapiens; assay: To identify inhibition of the IFN signalling (Jak-Stat) pathway via expression of an eGFP reporter gene under the control of an IFN-stimulated response element (ISRE) containing MxA promoter.; assay type: functional; details: 30 µM
[7] = target: T4, Tyrosyl-tRNA synthetase, putative (Trypanosoma cruzi (strain CL Brener)) (UniProt Q4DSP6); assay: Trypanosoma cruzi tyrosyl tRNA synthetase (TcYRS) _High Tyrosine SOP; assay type: functional; details: 30 µM; also: in the data most compounds retested in dose-response had high values
T4 sequence (whole entry): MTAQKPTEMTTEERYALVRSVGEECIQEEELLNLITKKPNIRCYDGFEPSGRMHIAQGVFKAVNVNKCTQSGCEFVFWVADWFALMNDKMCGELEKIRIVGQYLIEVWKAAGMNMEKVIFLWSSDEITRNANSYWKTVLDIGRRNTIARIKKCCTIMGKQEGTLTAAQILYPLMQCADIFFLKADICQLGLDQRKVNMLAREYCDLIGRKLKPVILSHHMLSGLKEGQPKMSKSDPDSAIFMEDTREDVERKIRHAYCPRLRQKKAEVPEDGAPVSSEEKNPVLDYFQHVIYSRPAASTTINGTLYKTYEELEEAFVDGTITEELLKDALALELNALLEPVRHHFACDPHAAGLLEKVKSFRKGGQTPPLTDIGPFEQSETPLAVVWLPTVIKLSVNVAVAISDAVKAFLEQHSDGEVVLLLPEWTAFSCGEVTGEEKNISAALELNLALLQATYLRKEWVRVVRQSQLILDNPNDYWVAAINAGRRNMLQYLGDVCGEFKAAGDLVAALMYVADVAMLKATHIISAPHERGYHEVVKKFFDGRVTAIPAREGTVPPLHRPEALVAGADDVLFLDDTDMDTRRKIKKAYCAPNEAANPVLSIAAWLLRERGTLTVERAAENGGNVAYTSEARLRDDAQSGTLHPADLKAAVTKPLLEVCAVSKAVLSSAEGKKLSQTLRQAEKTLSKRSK

[8] = target: T4, Tyrosyl-tRNA synthetase, putative (Trypanosoma cruzi (strain CL Brener)); assay: Trypanosoma cruzi tyrosyl tRNA synthetase (TcYRS) SOP; assay type: functional; details: 30 µM
[9] = target: Chromo domain-containing protein 1 (Saccharomyces cerevisiae (strain ATCC 204508 / S288c) (Baker's yeast)) (UniProt P32657); assay: ScCHD-1 Enzyme Inhibition Assay; assay type: functional; details: 30 µM; also: in the data most compounds retested in dose-response had high values
Sequence of Chromo domain-containing protein 1 (Saccharomyces cerevisiae (strain ATCC 204508 / S288c) (Baker's yeast)) (P32657 whole entry, the tested form may be a part): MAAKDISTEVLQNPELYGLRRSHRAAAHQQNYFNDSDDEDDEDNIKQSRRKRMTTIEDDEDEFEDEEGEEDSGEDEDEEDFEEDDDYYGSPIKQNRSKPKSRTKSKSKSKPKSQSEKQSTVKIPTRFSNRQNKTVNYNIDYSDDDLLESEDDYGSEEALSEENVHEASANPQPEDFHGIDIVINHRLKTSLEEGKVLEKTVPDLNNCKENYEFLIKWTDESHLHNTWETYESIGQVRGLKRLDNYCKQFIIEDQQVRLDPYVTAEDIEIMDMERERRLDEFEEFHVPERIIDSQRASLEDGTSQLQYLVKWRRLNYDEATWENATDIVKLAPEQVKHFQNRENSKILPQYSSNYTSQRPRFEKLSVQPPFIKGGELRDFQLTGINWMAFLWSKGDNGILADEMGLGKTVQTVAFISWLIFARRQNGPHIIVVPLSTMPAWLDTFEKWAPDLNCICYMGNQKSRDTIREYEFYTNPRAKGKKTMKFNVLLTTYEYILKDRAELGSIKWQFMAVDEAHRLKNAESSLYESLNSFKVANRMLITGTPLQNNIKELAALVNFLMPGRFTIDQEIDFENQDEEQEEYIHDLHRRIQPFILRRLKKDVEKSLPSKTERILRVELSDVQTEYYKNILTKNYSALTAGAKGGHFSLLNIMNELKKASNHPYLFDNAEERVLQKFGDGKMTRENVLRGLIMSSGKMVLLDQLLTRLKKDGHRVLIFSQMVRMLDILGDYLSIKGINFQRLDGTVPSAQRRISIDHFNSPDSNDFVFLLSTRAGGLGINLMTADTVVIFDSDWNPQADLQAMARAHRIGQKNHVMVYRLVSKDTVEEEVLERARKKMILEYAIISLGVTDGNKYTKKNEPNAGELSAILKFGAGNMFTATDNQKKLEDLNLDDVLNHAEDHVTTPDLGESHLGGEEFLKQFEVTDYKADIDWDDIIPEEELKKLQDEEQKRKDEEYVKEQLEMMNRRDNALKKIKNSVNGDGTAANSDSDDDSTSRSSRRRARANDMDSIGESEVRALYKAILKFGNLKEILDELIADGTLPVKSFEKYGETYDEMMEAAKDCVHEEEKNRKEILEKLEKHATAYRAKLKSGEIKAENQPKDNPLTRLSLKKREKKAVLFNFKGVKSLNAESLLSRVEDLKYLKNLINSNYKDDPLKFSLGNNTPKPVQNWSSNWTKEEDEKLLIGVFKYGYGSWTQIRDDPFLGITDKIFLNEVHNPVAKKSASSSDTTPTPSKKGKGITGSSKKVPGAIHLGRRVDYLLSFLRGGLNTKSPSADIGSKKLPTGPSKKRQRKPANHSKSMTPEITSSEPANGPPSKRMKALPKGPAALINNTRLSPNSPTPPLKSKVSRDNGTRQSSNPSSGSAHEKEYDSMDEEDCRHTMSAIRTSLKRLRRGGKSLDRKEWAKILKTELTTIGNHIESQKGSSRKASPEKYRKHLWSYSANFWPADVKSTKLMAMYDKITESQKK

Sequence of Protein translocase subunit SecA (Escherichia coli (strain K12)) (P10408 whole entry): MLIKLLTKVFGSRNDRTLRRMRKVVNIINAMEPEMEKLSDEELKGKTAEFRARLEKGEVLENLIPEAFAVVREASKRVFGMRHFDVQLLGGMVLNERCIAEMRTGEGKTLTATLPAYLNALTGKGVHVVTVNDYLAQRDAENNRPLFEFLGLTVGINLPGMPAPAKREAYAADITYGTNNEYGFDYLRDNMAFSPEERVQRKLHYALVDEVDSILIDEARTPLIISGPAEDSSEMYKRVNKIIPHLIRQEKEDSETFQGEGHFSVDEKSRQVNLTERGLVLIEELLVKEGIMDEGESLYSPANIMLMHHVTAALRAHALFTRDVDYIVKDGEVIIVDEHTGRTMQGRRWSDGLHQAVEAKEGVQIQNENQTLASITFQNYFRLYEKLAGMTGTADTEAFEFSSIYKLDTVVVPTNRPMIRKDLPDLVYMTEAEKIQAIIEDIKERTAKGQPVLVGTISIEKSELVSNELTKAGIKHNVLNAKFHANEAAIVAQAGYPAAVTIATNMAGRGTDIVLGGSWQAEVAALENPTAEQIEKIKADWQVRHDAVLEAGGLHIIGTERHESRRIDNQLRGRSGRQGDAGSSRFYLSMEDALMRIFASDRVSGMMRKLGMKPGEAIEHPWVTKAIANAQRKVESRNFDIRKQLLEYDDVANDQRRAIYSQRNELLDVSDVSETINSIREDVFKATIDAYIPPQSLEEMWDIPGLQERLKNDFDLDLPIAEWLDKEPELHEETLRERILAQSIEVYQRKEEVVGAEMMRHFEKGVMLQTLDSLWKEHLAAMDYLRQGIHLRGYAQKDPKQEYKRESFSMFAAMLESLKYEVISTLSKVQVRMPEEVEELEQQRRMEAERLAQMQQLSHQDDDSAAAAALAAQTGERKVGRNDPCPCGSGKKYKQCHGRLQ

Compound | Percent Effect [1] [%] | Percent Effect [2] [%] | Percent Effect [3] [%] | Percent Effect [4] [%] | Percent Effect (Trypanosoma cruzi) [%] | Percent Effect [5] [%] | Percent Effect [6] [%] | Percent Effect (Homo sapiens) [%] | Percent Effect [7] [%] | Percent Effect [8] [%] | Percent Effect [9] [%]
O=C(CN1CCCCC1C1OCCO1)Nc1ccc(F)c(F)c1 (configuration not stated) | -3.75 | 5.41 | 1.85 | -4.88 | -1.95 | 0 | 6.68 | 17.6 | 1.98 | 6.1 | 2.05
O=C(CCCNc1ncccn1)N1CCCC(n2cccn2)C1 (configuration not stated) | -7.67 | -1.27 | 0.0579 | -1.81 | -3.18 | -4.52 | 2.23 | 14.1 | -3.12 | -2.53 | -14.1
COc1cc2nc(C)n(CC(=O)NCCCN(C)C)c(=O)c2cc1OC | -0.823 | 20 | -6.34 | -3.21 | 4.13 | -2.99 | 17.4 | 12.2 | 6.35 | 15.4 | -9.62
CCC1=N[C@@]2(CC[C@@H]3CN(C(=O)NC(C)C)C[C@@H]32)C(=O)N1C | -5.93 | 18.9 | -5.97 | 2.32 | 3.12 | 2.92 | 10.9 | 1.5 | 3.96 | 18.3 | -6.51
COc1ccc(COCC(O)CNC(=O)c2cccnc2)cc1 (configuration not stated) | -2.83 | 3.8 | 0.844 | -5.42 | -7.08 | -5.38 | 8.75 | 2.64 | 1.04 | 0 | -14.1
Cc1nccn1CC1CCCN1S(=O)(=O)Cc1ccccc1F (configuration not stated) | -5.1 | 22.8 | 1.28 | -4.39 | -1.79 | 1.14 | 2.05 | 13.2 | 4.43 | 21.5 | -7.01
COc1c(C)cnc(CN2CCC(C(=O)N(C)C)CC2)c1C | -5.69 | 5.2 | 0.364 | 10.3 | 2.81 | 1.42 | 9.46 | -0.558 | 1.94 | 7.32 | -6.93
O=C(CCc1ccccc1)Nc1ncccc1OC(F)F | -2.62 | 6.94 | -0.321 | -1.86 | -3.4 | -0.883 | 13.5 | -3.51 | 1.05 | 0 | -2.3
Cc1nc(C)n(C2CCCN(C(=O)Cc3cccnc3)C2)n1 (configuration not stated) | -6.21 | 5.41 | 2.37 | -1.07 | 0.586 | 2.5 | 6.17 | -10.7 | 5.94 | 11 | -2.33
O=C(NCCCO)Nc1cccc(Cl)c1F | -3.09 | 12.5 | -6.85 | 11.1 | 4.96 | 11 | 8.25 | -2.91 | 3.16 | 5.13 | -4.47
CCc1ccc(OCC(O)CN2CCC(O)CC2)cc1 (configuration not stated) | -6.44 | -2.6 | 5.75 | -12.1 | -4.21 | -1.05 | 5.42 | 11.1 | -2.86 | 0 | -19
CCOC1CCN(C(=O)c2cnn(-c3ccccc3Cl)c2)CC1 | -4.12 | 8.11 | -9.38 | 9.51 | 0.283 | 0.802 | 2.34 | 4.91 | 6.4 | 16.1 | -0.798
C=Cn1ncc(CN2C[C@@H]3CCCN3C[C@H]2CCSC)c1C | -0.255 | 1.35 | 5.26 | 9.13 | 4.94 | -1.16 | 9.36 | 15.9 | 1.07 | 1.3 | -6.62
CC(C)CNC(=O)c1c(-n2cnnn2)sc2c1CCC2 | -4.85 | 13.2 | 3.3 | 0.76 | 0.0974 | 0 | 10.4 | -15.7 | 2.13 | 15.6 | -4.29
CO[C@H]1CCN(C(=O)Cc2ccccn2)[C@H]1Cc1ccncc1 | -0.476 | 16 | 1.42 | -1.93 | -4.53 | -2.56 | 8.02 | 7.43 | 3.19 | 11.5 | -2.72
CN1CCN(c2ncccc2CNc2ncccc2C#N)CC1 | -5.21 | 8.11 | -1.66 | 20.8 | -2.44 | 3.72 | 3.86 | -10.1 | 4.3 | 13.6 | -4.55
COc1ccccc1CN1CC[C@H]2C[C@@H](C(=O)N3CCCC3)O[C@H]2C1 | 2.23 | 13 | 4.84 | -5.31 | -7.99 | 4.52 | 8.88 | 6 | 6.35 | 14.1 | -7.87
O=C(c1cnc(COc2ccccc2)nc1O)N1CCOCC1 | -3.01 | 4.17 | -4.14 | -9.54 | -1.07 | -0.442 | 8.77 | 16.1 | 2.1 | 2.56 | -1.09
Cc1ncccc1OC1(C(=O)NCCNc2ccccc2)CCNCC1 | -3.81 | 2.7 | -15.1 | 6.77 | 3.48 | -1.91 | 5.86 | 20.1 | 5.82 | 9.76 | -4.02
Cc1cnccc1CN1C[C@@H](O)[C@H](Oc2ccccc2)C1 | 4.34 | -4.05 | 6.12 | 0.247 | 0.593 | 3.02 | 3.28 | 11.6 | 2.15 | -1.3 | -12.9
CCc1c(C(=O)NCC2CCS(=O)(=O)C2)cnn1-c1ccc(C)cc1 (configuration not stated) | -3.51 | 17.7 | -2.2 | -1.25 | 2.74 | 4.94 | 2.54 | 5.86 | 5.42 | 21.5 | -6.44
Cn1cnc2c1C(COCc1ccccc1)N(Cc1ccncc1)CC2 (configuration not stated) | -1.94 | 2.67 | -0.486 | 11.9 | -1.16 | -25.6 | 7.69 | -15.2 | 3.12 | 10 | -6.37

From ChEMBL document CHEMBL3988442, “University of Dundee, Small-Polar-MMV Screening Library” (2021)
